PubChem BioAssay AID1159580 (chemical genetic matrix, 2015)
Out of some 5,500 compounds screened, about 2,000 (36%) were called active. Another 18% or so got no clear call; they are omitted. Cut-off read from the data, not from the text of the source: active = normalized growth mostly below about 0.91 (no sharp cut-off); inconclusive = no clear call, values can overlap the other calls; inactive = mostly above about 0.92. This is one part of the list.

Test: chemical genetic growth profiling, strain panel (AID 1159580);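 note: tested at 20 µM; growth read once vehicle control cultures reached saturation at 30 °C; 1 = growth at the plate median or of vehicle wells; lower values mean less growth of the strain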
Conditions: growth OD

Measured: normalized growth

CC1CC2C3CCC4=CC(=O)C=C[C@]4(C)[C@@]3(F)[C@@H](O)C[C@]2(C)[C@@]1(O)C(=O)CO (stereo partly drawn)
inactive: S. cerevisiae deletion strains, locus YAL013W, strain DEP1, stronger effect = lower value 0.995 | S. cerevisiae deletion strains, locus YAL021C, strain ccr4, stronger effect = lower value 0.974 | S. cerevisiae deletion strains, locus YAL026C, strain drs2, stronger effect = lower value 0.987 | S. cerevisiae deletion strains, locus YAL030W, strain snc1, stronger effect = lower value 0.96 | S. cerevisiae deletion strains, locus YBL061C, strain skt5, stronger effect = lower value 0.99 | S. cerevisiae deletion strains, locus YBR009C, strain hhf1, stronger effect = lower value 1.03 | S. cerevisiae deletion strains, locus YBR021W, strain FUR4, stronger effect = lower value 0.984 | S. cerevisiae deletion strains, locus YBR023C, strain chs3, stronger effect = lower value 0.983 | S. cerevisiae deletion strains, locus YBR171W, strain sec66, stronger effect = lower value 0.982 | S. cerevisiae deletion strains, locus YBR229C, strain ROT2, stronger effect = lower value 0.989 | S. cerevisiae deletion strains, locus YBR231C, strain swc5, stronger effect = lower value 1.06 | S. cerevisiae deletion strains, locus YBR279W, strain paf1, stronger effect = lower value 1 | S. cerevisiae deletion strains, locus YCL011C, strain gbp2, stronger effect = lower value 0.954 | S. cerevisiae deletion strains, locus YCL016C, strain dcc1, stronger effect = lower value 0.978 | S. cerevisiae deletion strains, locus YCL029C, strain bik1, stronger effect = lower value 0.979 | S. cerevisiae deletion strains, locus YCL061C, strain MRC1, stronger effect = lower value 0.995 | S. cerevisiae deletion strains, locus YCL069W, strain vba3, stronger effect = lower value 0.995 | S. cerevisiae deletion strains, locus YCR088W, strain abp1, stronger effect = lower value 0.996 | S. cerevisiae deletion strains, locus YDL005C, strain med2, stronger effect = lower value 0.973 | S. cerevisiae deletion strains, locus YDL035C, strain GPR1, stronger effect = lower value 1.03 | S. cerevisiae deletion strains, locus YDL040C, strain nat1, stronger effect = lower value 0.975 | S. cerevisiae deletion strains, locus YDL074C, strain BRE1, stronger effect = lower value 0.979 | S. cerevisiae deletion strains, locus YDL101C, strain DUN1, stronger effect = lower value 0.976 | S. cerevisiae deletion strains, locus YDL185W, strain tfp1, stronger effect = lower value 0.982 | S. cerevisiae deletion strains, locus YDL192W, strain arf1, stronger effect = lower value 0.974 | S. cerevisiae deletion strains, locus YDR001C, strain nth1, stronger effect = lower value 0.988 | S. cerevisiae deletion strains, locus YDR069C, strain doa4, stronger effect = lower value 0.979 | S. cerevisiae deletion strains, locus YDR101C, strain arx1, stronger effect = lower value 0.984 | S. cerevisiae deletion strains, locus YDR137W, strain rgp1, stronger effect = lower value 0.987 | S. cerevisiae deletion strains, locus YDR159W, strain sac3, stronger effect = lower value 1.01 | S. cerevisiae deletion strains, locus YDR162C, strain NBP2, stronger effect = lower value 1.02 | S. cerevisiae deletion strains, locus YDR195W, strain ref2 0.99 | S. cerevisiae deletion strains, locus YDR297W, strain sur2, stronger effect = lower value 0.995 | S. cerevisiae deletion strains, locus YDR318W, strain mcm21, stronger effect = lower value 0.983 | S. cerevisiae deletion strains, locus YDR334W, strain swr1, stronger effect = lower value 0.976 | S. cerevisiae deletion strains, locus YDR335W, strain msn5, stronger effect = lower value 0.984 | S. cerevisiae deletion strains, locus YDR388W, stronger effect = lower value 0.968 | S. cerevisiae deletion strains, locus YDR392W, strain spt3, stronger effect = lower value 0.904 | S. cerevisiae deletion strains, locus YDR502C, strain sam2, stronger effect = lower value 0.991 | S. cerevisiae deletion strains, locus YEL003W, strain gim4, stronger effect = lower value 0.963 | S. cerevisiae deletion strains, locus YEL037C, strain rad23, stronger effect = lower value 0.976 | S. cerevisiae deletion strains, locus YEL061C, strain CIN8 (second series), stronger effect = lower value 0.988 | S. cerevisiae deletion strains, locus YEL061C, strain CIN8, stronger effect = lower value 0.994 | S. cerevisiae deletion strains, locus YER015W, strain faa2, stronger effect = lower value 0.991 | S. cerevisiae deletion strains, locus YER016W, strain bim1, stronger effect = lower value 0.95 | S. cerevisiae deletion strains, locus YER110C, stronger effect = lower value 0.958 | S. cerevisiae deletion strains, locus YER111C, strain swi4, stronger effect = lower value 0.983 | S. cerevisiae deletion strains, locus YER155C, strain BEM2 (second series), stronger effect = lower value 1.03 | S. cerevisiae deletion strains, locus YER155C, strain BEM2, stronger effect = lower value 0.984 | S. cerevisiae deletion strains, locus YER167W, strain BCK2, stronger effect = lower value 1 | S. cerevisiae deletion strains, locus YFR010W, strain ubp6, stronger effect = lower value 1.01 | S. cerevisiae deletion strains, locus YGL078C, strain dbp3, stronger effect = lower value 0.971 | S. cerevisiae deletion strains, locus YGL086W, strain mad1, stronger effect = lower value 0.98 | S. cerevisiae deletion strains, locus YGL167C, strain pmr1, stronger effect = lower value 0.983 | S. cerevisiae deletion strains, locus YGL173C, strain kem1, stronger effect = lower value 0.979 | S. cerevisiae deletion strains, locus YGL227W, strain vid30, stronger effect = lower value 0.999 | S. cerevisiae deletion strains, locus YGL240W, strain doc1, stronger effect = lower value 1.01 | S. cerevisiae deletion strains, locus YGL248W, strain PDE1, stronger effect = lower value 0.98 | S. cerevisiae deletion strains, locus YGL253W, strain hxk2, stronger effect = lower value 0.974 | S. cerevisiae deletion strains, locus YGR135W, strain pre9, stronger effect = lower value 0.969 | S. cerevisiae deletion strains, locus YGR229C, strain SMI1, stronger effect = lower value 1.02 | S. cerevisiae deletion strains, locus YGR252W, strain gcn5, stronger effect = lower value 1.02 | S. cerevisiae deletion strains, locus YHR013C, strain ard1, stronger effect = lower value 0.954 | S. cerevisiae deletion strains, locus YHR027C, strain rpn1, stronger effect = lower value 0.992 | S. cerevisiae deletion strains, locus YHR030C, strain SLT2, stronger effect = lower value 0.99 | S. cerevisiae deletion strains, locus YHR079C, strain IRE1 (second series), stronger effect = lower value 0.965 | S. cerevisiae deletion strains, locus YHR094C, strain hxt1, stronger effect = lower value 0.97 | S. cerevisiae deletion strains, locus YHR129C, strain ARP1, stronger effect = lower value 0.993 | S. cerevisiae deletion strains, locus YHR142W, strain chs7, stronger effect = lower value 0.959 | S. cerevisiae deletion strains, locus YHR200W, strain rpn10, stronger effect = lower value 0.983 | S. cerevisiae deletion strains, locus YIL066C, strain RNR3, stronger effect = lower value 1 | S. cerevisiae deletion strains, locus YIL073C, strain SPO22, stronger effect = lower value 0.972 | S. cerevisiae deletion strains, locus YIL125W, strain kgd1, stronger effect = lower value 0.963 | S. cerevisiae deletion strains, locus YIR030C, strain dcg1, stronger effect = lower value 0.965 | S. cerevisiae deletion strains, locus YJL092W, strain hpr5, stronger effect = lower value 0.963 | S. cerevisiae deletion strains, locus YJL095W, strain BCK1 (second series), stronger effect = lower value 0.945 | S. cerevisiae deletion strains, locus YJL095W, strain BCK1, stronger effect = lower value 0.96 | S. cerevisiae deletion strains, locus YJL115W, strain asf1, stronger effect = lower value 0.976 | S. cerevisiae deletion strains, locus YJL129C, strain trk1, stronger effect = lower value 0.965 | S. cerevisiae deletion strains, locus YJL134W, strain LCB3, stronger effect = lower value 0.99 | S. cerevisiae deletion strains, locus YJL154C, strain vps35, stronger effect = lower value 0.966 | S. cerevisiae deletion strains, locus YJL164C, strain tpk1, stronger effect = lower value 1 | S. cerevisiae deletion strains, locus YJL166W, strain qcr8, stronger effect = lower value 1 | S. cerevisiae deletion strains, locus YJL168C, strain set2, stronger effect = lower value 0.966 | S. cerevisiae deletion strains, locus YJL187C, strain SWE1 (second series), stronger effect = lower value 0.982 | S. cerevisiae deletion strains, locus YJR043C, strain POL32, stronger effect = lower value 1.04 | S. cerevisiae deletion strains, locus YKL009W, strain mrt4, stronger effect = lower value 0.963 | S. cerevisiae deletion strains, locus YKL068W, stronger effect = lower value 0.987 | S. cerevisiae deletion strains, locus YKL085W, strain MDH1 (second series), stronger effect = lower value 0.985 | S. cerevisiae deletion strains, locus YKL085W, strain MDH1, stronger effect = lower value 0.985 | S. cerevisiae deletion strains, locus YKL160W, strain elf1, stronger effect = lower value 0.943 | S. cerevisiae deletion strains, locus YKR001C, strain vps1, stronger effect = lower value 0.968 | S. cerevisiae deletion strains, locus YKR026C, strain gcn3, stronger effect = lower value 0.993 | S. cerevisiae deletion strains, locus YKR091W, strain srl3, stronger effect = lower value 0.97 | S. cerevisiae deletion strains, locus YLL001W, strain dnm1, stronger effect = lower value 1.01 | S. cerevisiae deletion strains, locus YLL026W, stronger effect = lower value 0.997 | S. cerevisiae deletion strains, locus YLL041C, strain sdh2, stronger effect = lower value 0.96 | S. cerevisiae deletion strains, locus YLR027C, strain aat2, stronger effect = lower value 0.997 | S. cerevisiae deletion strains, locus YLR039C, strain RIC1, stronger effect = lower value 0.991 | S. cerevisiae deletion strains, locus YLR058C, strain SHM2, stronger effect = lower value 0.984 | S. cerevisiae deletion strains, locus YLR102C, strain apc9, stronger effect = lower value 0.982 | S. cerevisiae deletion strains, locus YLR221C, strain rsa3, stronger effect = lower value 1.01 | S. cerevisiae deletion strains, locus YLR258W, strain gsy2, stronger effect = lower value 0.962 | S. cerevisiae deletion strains, locus YLR262C, strain YPT6 (second series), stronger effect = lower value 0.985 | S. cerevisiae deletion strains, locus YLR262C, strain YPT6, stronger effect = lower value 0.986 | S. cerevisiae deletion strains, locus YLR268W, strain sec22, stronger effect = lower value 0.965 | S. cerevisiae deletion strains, locus YLR320W, strain mms22, stronger effect = lower value 1.01 | S. cerevisiae deletion strains, locus YLR330W, strain CHS5, stronger effect = lower value 0.99 | S. cerevisiae deletion strains, locus YLR342W, strain FKS1 (second series), stronger effect = lower value 1.02 | S. cerevisiae deletion strains, locus YLR342W, strain FKS1, stronger effect = lower value 0.977 | S. cerevisiae deletion strains, locus YLR357W, strain rsc2, stronger effect = lower value 0.994 | S. cerevisiae deletion strains, locus YLR370C, strain arc18, stronger effect = lower value 0.99 | S. cerevisiae deletion strains, locus YLR371W, strain rom2, stronger effect = lower value 0.96 | S. cerevisiae deletion strains, locus YLR384C, strain iki3, stronger effect = lower value 1.01 | S. cerevisiae deletion strains, locus YLR418C, strain cdc73, stronger effect = lower value 0.974 | S. cerevisiae deletion strains, locus YML016C, strain PPZ1, stronger effect = lower value 0.989 | S. cerevisiae deletion strains, locus YML032C, strain rad52, stronger effect = lower value 0.981 | S. cerevisiae deletion strains, locus YML120C, strain ndi1, stronger effect = lower value 0.979 | S. cerevisiae deletion strains, locus YML124C, strain tub3, stronger effect = lower value 0.973 | S. cerevisiae deletion strains, locus YMR058W, strain fet3, stronger effect = lower value 0.988 | S. cerevisiae deletion strains, locus YMR078C, strain ctf18, stronger effect = lower value 0.958 | S. cerevisiae deletion strains, locus YMR125W, strain sto1, stronger effect = lower value 0.97 | S. cerevisiae deletion strains, locus YMR129W, stronger effect = lower value 0.975 | S. cerevisiae deletion strains, locus YMR205C, strain PFK2, stronger effect = lower value 1.01 | S. cerevisiae deletion strains, locus YMR223W, strain ubp8, stronger effect = lower value 0.977 | S. cerevisiae deletion strains, locus YMR231W, strain pep5, stronger effect = lower value 0.987 | S. cerevisiae deletion strains, locus YMR263W, strain SAP30, stronger effect = lower value 0.979 | S. cerevisiae deletion strains, locus YMR307W, strain GAS1, stronger effect = lower value 1.03 | S. cerevisiae deletion strains, locus YNL067W, strain RPL9B, stronger effect = lower value 0.961 | S. cerevisiae deletion strains, locus YNL071W, strain lat1, stronger effect = lower value 0.993 | S. cerevisiae deletion strains, locus YNL128W, strain TEP1, stronger effect = lower value 0.973 | S. cerevisiae deletion strains, locus YNL153C, strain GIM3, stronger effect = lower value 0.981 | S. cerevisiae deletion strains, locus YNL209W, strain ssb2, stronger effect = lower value 0.98 | S. cerevisiae deletion strains, locus YNL233W, strain BNI4, stronger effect = lower value 0.965 | S. cerevisiae deletion strains, locus YNL248C, strain rpa49, stronger effect = lower value 0.907 | S. cerevisiae deletion strains, locus YNL250W, strain rad50, stronger effect = lower value 0.962 | S. cerevisiae deletion strains, locus YNL271C, strain bni1, stronger effect = lower value 0.962 | S. cerevisiae deletion strains, locus YNL298W, strain CLA4, stronger effect = lower value 0.966 | S. cerevisiae deletion strains, locus YNL307C, strain MCK1, stronger effect = lower value 0.981 | S. cerevisiae deletion strains, locus YNL322C, strain KRE1 (second series), stronger effect = lower value 0.96 | S. cerevisiae deletion strains, locus YNR049C, strain mso1, stronger effect = lower value 0.968 | S. cerevisiae deletion strains, locus YNR052C, strain pop2, stronger effect = lower value 0.966 | S. cerevisiae deletion strains, locus YOL012C, strain htz1 0.786 | S. cerevisiae deletion strains, locus YOL147C, strain pex11, stronger effect = lower value 0.971 | S. cerevisiae deletion strains, locus YOR001W, strain rrp6, stronger effect = lower value 1.04 | S. cerevisiae deletion strains, locus YOR061W, strain CKA2, stronger effect = lower value 0.993 | S. cerevisiae deletion strains, locus YOR069W, strain VPS5, stronger effect = lower value 0.986 | S. cerevisiae deletion strains, locus YOR070C, strain gyp1, stronger effect = lower value 0.988 | S. cerevisiae deletion strains, locus YOR080W, strain dia2, stronger effect = lower value 0.957 | S. cerevisiae deletion strains, locus YOR083W, strain WHI5, stronger effect = lower value 0.914 | S. cerevisiae deletion strains, locus YOR106W, strain vam3, stronger effect = lower value 0.942 | S. cerevisiae deletion strains, locus YOR136W, strain idh2, stronger effect = lower value 0.986 | S. cerevisiae deletion strains, locus YOR144C, strain elg1, stronger effect = lower value 0.972 | S. cerevisiae deletion strains, locus YOR184W, strain ser1, stronger effect = lower value 0.979 | S. cerevisiae deletion strains, locus YOR265W, strain rbl2, stronger effect = lower value 0.989 | S. cerevisiae deletion strains, locus YOR270C, strain vph1, stronger effect = lower value 0.939 | S. cerevisiae deletion strains, locus YOR290C, strain snf2, stronger effect = lower value 0.962 | S. cerevisiae deletion strains, locus YOR316C, strain cot1, stronger effect = lower value 0.98 | S. cerevisiae deletion strains, locus YPL051W, strain arl3, stronger effect = lower value 0.992 | S. cerevisiae deletion strains, locus YPL078C, strain atp4, stronger effect = lower value 0.953 | S. cerevisiae deletion strains, locus YPL106C, strain sse1, stronger effect = lower value 0.982 | S. cerevisiae deletion strains, locus YPL240C, strain hsp82, stronger effect = lower value 1.01 | S. cerevisiae deletion strains, locus YPR119W, strain clb2, stronger effect = lower value 0.973 | S. cerevisiae deletion strains, locus YPR141C, strain kar3, stronger effect = lower value 0.961 | S. cerevisiae deletion strains, locus YPR163C, strain tif3, stronger effect = lower value 0.981 | S. cerevisiae deletion strains, locus YPR167C, strain met16, stronger effect = lower value 0.962 | S. cerevisiae deletion strains, strain wtn01, stronger effect = lower value 0.963 | S. cerevisiae strains, strain wild type, stronger effect = lower value 0.995
